Assay outcomes as filed in PubChem.
In the library only some 2.4% were active in any assay of this set; here they are far more common.
D2 PAM-1: D2 dopamine receptor (human) potentiation. HEK293 T-REx D2, calcium flux, EC20 dopamine potentiation. potentiation, % at 10 µM. 340,000 compounds, 0.34% hits. AID 485347;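 active means potentiation over 3 SD above the plate norm, cut at about 30% in these data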; further: 0% is about no effect
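Primary screen. Calcium kinetics in induced HEK293 T-REx D2 cells: compound pre-addition 180 s, EC20 dopamine, 180 s more.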
D2 PAM-2: potentiates the human D2 dopamine receptor allosterically | DiscoveRx D2 beta-arrestin cells, luminescence, 90 min; 100% = 57 uM dopamine signal | potentiation, % (test concentration not listed) | 360,000 compounds, 0.23% hits; in the data active means potentiation above about 50%; inconclusive means mostly about 30% to 49%
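PathHunter beta-arrestin assay in DiscoveRx D2 cells. Compounds were added with an EC20 of dopamine (50 nM final) for 90 min at 37 deg C. Luminescence was read 1 h after detection reagent, with 57 uM dopamine as the EC100 control.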
D2 ag-1: activates the human D2 dopamine receptor. P14416. AID 624465. DiscoveRx PathHunter D2 beta-arrestin, luminescence, 90 min; 100% = 57 uM dopamine signal. activation, % (no concentration beside the values). 360,000 compounds, 0.084% hits; in the data active means activation above about 40%; inconclusive means between about 15% and that limit
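Agonist mode: compounds alone added to overnight-plated D2 PathHunter cells for 90 min at 37 C, with 57 uM final dopamine (EC100) defining full response. Beta-arrestin recruitment detected by chemiluminescent reagent, read after 1 h at ambient temperature.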
D2 ag-2: agonists of human D2 dopamine receptor. P14416. AID 485358. HEK293 T-REx D2 cells, calcium flux agonist mode. 340,000 compounds, 0.53% hits. activation, % at 2 µM;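 active means activation over 3 SD above normal in the single-dose calcium agonist read, cut at about 30% in these data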; further: 0% is about no effect
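Agonism scored from kinetic calcium signal (1 read/sec, 180 s) following compound pin transfer, after a 10 s baseline. Cells: HEK293 Trex line expressing inducible D2 receptor coupled to calcium, dye-loaded after overnight culture at 30 C.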
D2 antagonist: D2 dopamine receptor (human) antagonism; P14416; inhibition, % at 10 µM; 340,000 compounds, 2% hits; HEK293 TREx D2 cells, calcium flux, dopamine EC80; in the data active means inhibition above about 30%; inactive means below that, where a call was filed; further: 0% is about no effect
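Overnight-induced (tetracycline, 30 C) HEK293 T-REx cells carrying force-coupled D2 receive a no-wash calcium dye, then compound, then EC80 dopamine at 180 s; signals are read kinetically throughout.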
D3 arrestin ag: confirmation of human D3 dopamine receptor agonists, beta-arrestin; shares compounds with D2 ag-2; DiscoveRx D3 beta-arrestin cells, luminescence, 90 min; Potency, µM (highest dose often 76.9 µM), for inactives: top-dose activation, usual class: activators; 2,300 compounds, 4% hits;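 further: potency means the concentration at half of the fitted maximal effect; 100% = dopamine control response; nearly all actives have a fitted effect of over 70% in size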
Target sequence (P35462 whole entry, looked up): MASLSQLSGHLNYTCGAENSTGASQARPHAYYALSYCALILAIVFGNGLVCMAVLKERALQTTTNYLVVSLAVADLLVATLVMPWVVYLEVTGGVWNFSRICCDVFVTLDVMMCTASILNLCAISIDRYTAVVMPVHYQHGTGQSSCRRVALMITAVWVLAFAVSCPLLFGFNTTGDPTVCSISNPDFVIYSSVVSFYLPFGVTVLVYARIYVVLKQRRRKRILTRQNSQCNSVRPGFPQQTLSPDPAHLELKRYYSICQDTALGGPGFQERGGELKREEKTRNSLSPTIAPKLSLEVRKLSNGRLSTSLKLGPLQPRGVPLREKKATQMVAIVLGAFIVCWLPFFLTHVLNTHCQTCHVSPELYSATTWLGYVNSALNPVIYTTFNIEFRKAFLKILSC
D2 ag-3: counter-screen for D3 agonists: human D2 dopamine receptor agonism | DiscoveRx PathHunter D2 beta-arrestin, luminescence, 90 min; response scale: percent relative to full dopamine signal | AID 720507 | 2,300 compounds, 5.9% hits | shares compounds with D2 ag-2 | Potency, µM (doses to about 76.9 µM), without a hit: at the top dose activation, most hits filed as activators; further: potency means the concentration at half of the fitted maximal effect; % of control where 0% means no effect; nearly all actives have a fitted effect of over 70% in size
* = called active by the depositor; ? = inconclusive; nt = not tested or not shown. Unless noted, the call rests on the fitted dose curve; in most records, active means well fitted activation curve with a large enough effect; inconclusive means small, poorly fitted or top-dose-only effect; inactive means flat fitted curve, though single readings scatter.

SMILES	D2 PAM-1	D2 PAM-2	D2 ag-1	D2 ag-2	D2 antagonist	D3 arrestin ag	D2 ag-3
CCc1cc2ccc(OC)cc2nc1SCC(=O)Nc1cc(C)on1	3	-14	-1	0	-12	nt	nt
CCOc1ccc2nc(N(CCCN(C)C)C(=O)c3ccc(S(=O)(=O)N4CCCC4)cc3)sc2c1	7	-15	1	2	31*	-17%	-2%
Cc1ccc(OCCn2nnc3sc4c(c3c2=O)CCC(C)C4)cc1 (stereo not given)	1	nt	nt	nt	nt	nt	nt
CCOC(=O)c1ccc(NC(=O)CC2C(=O)N(c3ccc(C)cc3)C(=O)N2C2CCCC2)cc1 (stereo not given)	-8	nt	nt	2	nt	nt	nt
O=C(NCc1cccc(Cl)c1)c1ccc(NC(=O)N2CC3CCCN3c3ccccc32)cc1 (stereo not given)	-5	nt	nt	0	nt	nt	nt
COc1ccc(-c2nc(CS(=O)CC(=O)NCc3ccco3)c(C)o2)cc1 (stereo not given)	-7	-2	-2	-1	-3	nt	nt
CCSc1nnc2c(n1)OC(c1ccc(C)s1)Nc1ccccc1-2 (stereo not given)	-4	nt	nt	0	nt	nt	nt
Nc1nc(CN2CCN(c3ccccc3F)CC2)nc(Nc2ccc3c(c2)OCCO3)n1	-19	18	?	72*	54*	9%	?
O=C(CCN1CCN(c2ccccc2F)CC1)Nc1ccccc1F	-2	-19	8	55*	86*	?	?
CC1CCN(c2ccc(C(=O)NCc3ccco3)cc2[N+](=O)[O-])CC1	2	-14	-1	0	6	-10%	-11%
O=C(CNS(=O)(=O)c1ccccc1)OCC(=O)c1cccc([N+](=O)[O-])c1	1	-31	-17	1	11	nt	nt
Fc1ccc(CN2CCN(c3ncccn3)CC2)cc1	-19	25	47*	79*	84*	-5%	?
COC(=O)c1ccc(OCC(O)CN2CCN(C(=O)c3ccco3)CC2)c(OC)c1 (stereo not given)	-31	14	13	64*	26	-8%	?
CC1(C)C2CCC(C2)C1(C)NC(=O)CNCc1cccs1 (stereo not given)	-11	5	12	24	28	-7%	27%
NC(=O)c1nsc(C(=O)N(c2ccccc2)C(C(=O)NCc2ccc(F)cc2)c2ccc(O)cc2)c1N (stereo not given)	5	23	4	6	57*	2%	-1%
COc1ccc(OC)c(NC(=O)COCc2cc(-c3ccco3)on2)c1	-6	nt	nt	-2	nt	nt	nt
O=C(CCNS(=O)(=O)c1ccccc1C(F)(F)F)N1CCCCCCC1	-3	-2	-2	0	3	1%	-2%
CSCCC(NC(=O)COc1ccccc1)C(=O)N1CC(C)CC(C)C1 (stereo not given)	7	-2	3	0	-3	nt	nt
CCOc1ccc(S(=O)(=O)N(C)CC(=O)NCc2ccco2)cc1	nt	-3	0	-3	6	nt	nt
Cc1ccc(Nc2nc(N)nc(CN3CCN(c4ccccc4F)CC3)n2)cc1	-24	18	?	75*	78*	-1%	?
CCOc1ccc(C=NCC(O)c2ccccc2)cc1 (stereo not given)	-2	-7	3	21	13	-4%	1%
Cc1nc2c([nH]1)C1(CCN(Cc3ccccc3)CC1)C(C#N)=C(N)O2	-36	8	?	71*	60*	8%	10%
O=C1CC(N2CCN(Cc3ccc4c(c3)OCO4)CC2)C(=O)N1Cc1ccc(N2CCCC2=O)cc1 (stereo not given)	-16	-17	-3	54*	21	-9%	12%
O=C(COc1ccccc1Cl)NNC(=O)Cn1[nH]c(=O)c2ccccc2c1=O	9	-1	-3	0	0	-5%	-7%
COc1ccc(SC[C@H](Cc2ccccc2)N2CC[C@@H](C(C)(C)C)CCC2=O)cc1	1	2	2	1	6	-12%	-3%
SMILES	D2 PAM-1	D2 PAM-2	D2 ag-1	D2 ag-2	D2 antagonist	D3 arrestin ag	D2 ag-3
O=C(c1ccc(Br)o1)N1CCN(Cc2ccc3c(c2)OCO3)CC1	-23	-14	2	70*	58*	-4%	10%
Cc1ccc(NC(=O)CN2C(=O)C(c3ccc(F)cc3)=NC23CCCCC3)c(C)c1	2	nt	nt	nt	nt	nt	nt
CC(C(=O)Nc1cccc(S(=O)(=O)N2CCOCC2)c1)N1CCN(C/C=C/c2ccccc2)CC1 (stereo not given)	-23	-12	-2	51*	80*	?	22%
CCCCOC(=O)c1ccc(NC(C)=O)cc1	1	-7	0	-1	10	nt	nt
COc1ccc(C(=O)NCC(=O)N/N=C/c2cn[nH]c2-c2ccccc2)cc1	nt	-3	10	11	19	-1%	7%
Cc1ccc(N(C)C(=O)c2cc(S(=O)(=O)N3CCOCC3)cn2C)cc1	3	nt	nt	1	nt	nt	nt
CCc1ccccc1NC(=O)C1CCCN1S(=O)(=O)c1ccc(-c2ccc(=O)[nH]n2)s1 (stereo not given)	5	-10	7	10	-15	11%	2%
OC(COc1ccc(Cl)c2ccccc12)CN1CCN(c2ccccn2)CC1 (stereo not given)	-21	-24	5	54*	35*	14µM*	?
CC(C)c1cccc(-c2ccc3c(c2)S(=O)(=O)c2cccc(C(=O)O)c2C3=O)c1	-7	-14	-4	-1	-2	-1%	0%
O=C(CCN1CCN(C(c2ccccc2)c2ccccc2)CC1)N/N=C/c1ccc(O)cc1	-19	-27	-3	-3	-11	nt	nt
Cn1c(=O)cc(SCC(=O)NCCCN2CCN(c3ccccc3F)CC2)c2ccccc21	-23	-3	?	75*	92*	16%	?
CCCN(CC(=O)Nc1ccc(Cl)cc1Cl)C(=O)CC(NC(C)=O)c1ccccc1 (stereo not given)	0	-48	-4	0	-10	nt	nt
Cc1ccccc1C(=O)N1CCC(C(=O)N2CCN(Cc3ccc4c(c3)OCO4)CC2)CC1	nt	0	1	nt	nt	nt	nt
O=C(COc1ccccc1[N+](=O)[O-])N(Cc1ccccc1)c1ccccn1	-30	11	?	53*	21	?	?
Clc1ccccc1CN1CCN(c2ncccn2)CC1	-39	59*	70*	80*	76*	-3%	20µM*
CCOc1ccccc1CN1C(=O)c2ccccc2C1C(=O)NC1CCCCCC1 (stereo not given)	-4	nt	nt	0	nt	nt	nt
C/C(=N\NC(=O)CN1CCCCC1)c1ccccc1O	-30	-19	9	65*	85*	10%	13%
COc1ccc(CC(=O)Nc2ccc(-c3nc4ccccc4s3)c(C)c2)cc1OC	13	nt	nt	-1	nt	nt	nt
CC1CC1C(=O)Nc1ccc(S(=O)(=O)N2CCCCC2)cc1 (stereo not given)	nt	-22	-2	nt	nt	1%	3%
